Screens deposited in PubChem BioAssay by several laboratories.
CRFBP-R2 block = blocks CRF-induced signaling of the CRF-BP/CRF-R2 complex; HEK293 CRF-R2/CRF-BP, CRF-induced calcium fluorescence; inhibition, % at 11.8 µM; hit rate 0.59% among 350,000; AID 588475;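 active = inhibition of the ligand-induced calcium signal above about 50% at the single tested concentration, limit read from the data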
Cardiac RTF inh = cardiac RTF calcium desensitization; IANBD-labeled cardiac RTF, Ca2+ fluorescence; AID 493244; hit rate 0.12% among 340,000; P19429+P45379; inhibition, % at 7.15 µM;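 active = inhibition above the mean inhibition of all tested compounds plus 3 SD, cut at about 17% in these data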;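 also: assay run at fixed EC70 calcium of 1.6 mM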
ANO1 activ = activators or potentiators of mouse TMEM16A chloride channel; HEK293 TMEM16A/YFP-H148Q/I152L, iodide quench fluorescence; hits give low values; AID 623877; hit rate 0.3% among 340,000; Q8BHY3; B-score at 10 µM;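 active = fluorescence-ratio B-score plate-corrected deviation score at least 3 library SD below zero, with starting fluorescence score within 5 deviations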;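 also: channel opened by trigger with iodide after compound preincubation; score built on the fluorescence ratio of max minus min over baseline; more negative score means more quench and so TMEM16A activation or potentiation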
CRFR2-BP ag = CRF-BP/CRF-R2 complex agonism | HEK293 CRF-R2/CRF-BP, calcium dye fluorescence (FLIPR); percent of saturating CRF peptide response | activation, % at 13.2 µM | hit rate 0.46% among 350,000;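 active = activation of at least 50%, plus an integration ratio under a set limit after plate pattern correction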;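 also: plate controls were neutral control wells without compound for no effect and CRF at EC100 for full effect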
ANO1 block = blocks the mouse calcium-activated chloride channel TMEM16A. Q8BHY3. HEK293 TMEM16A/YFP iodide influx fluorescence, ionomycin. normalized B-score (activity score, 25-100; higher = stronger inhibition) at 10 µM. hit rate 1.2% among 310,000. AID 588511;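 active = ratio plate-corrected score three or more library SD toward inhibition, starting fluorescence score within five deviations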;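 also: score derived from kinetic fluorescence span divided by baseline fluorescence per well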
cardiac RTF act = cardiac RTF calcium sensitization; P19429+P45379; IANBD-labeled TnC RTF fluorescence at EC20 calcium; 0% EC20 calcium, 100% full calcium; activation, % at 7.2 µM; hit rate 0.24% among 340,000;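 active = activation above the mean over all tested compounds plus 3 SD, cut at about 30% in these data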;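 also: rise in fluorescence read as greater calcium sensitivity of cardiac thin filaments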
Starred values were filed as active, the others as inactive; i = inactive; . = no result shown. Sampled rows, rich in hits. Any-hit rate of the full collection: about 2.4%.

SMILES	CRFBP-R2 block	Cardiac RTF inh	ANO1 activ	CRFR2-BP ag	ANO1 block	cardiac RTF act
CCOC(=O)[C@H]1[C@H]2COc3ccc(Cl)cc3[C@@H]2N2C(=O)c3ccc(F)cc3NC(=O)[C@@]12C	-2	6	-13*	-2	i	-7
N#Cc1cnn2c(-c3cccc([N+](=O)[O-])c3)ccnc12	5	-5	i	-1	.	0
Cc1cccc(NC(=S)NCC(C)CSc2ccc(Cl)cc2)c1 (stereo not drawn)	7	-10	i	4	25*	1
CC(=O)Oc1ccc(C(=O)Nc2cccc3c2CCCC3)cc1	6	-12	i	0	i	-2
Cc1ccc(-n2c(C)cc(C(=O)COC(=O)C3=NNC(=O)CC3)c2C)cc1	5	3	i	-1	i	-5
O=C(CS(=O)(=O)Cc1ccccc1)NCCc1ccc(F)cc1	4	-9	i	0	i	-7
CCN1/C(=C\C(=S)Nc2ccccc2)Sc2ccccc21	-13	-3	i	-1	i	1
CN1CC(=O)N(CC(=O)N2CCC(Cc3ccccc3)CC2)C1=O	100*	-1	i	0	i	-3
COc1ccc2ccccc2c1/C=N/NC(=O)c1cccc(Br)c1	-67	4	i	-1	i	10
O=C(O)CCNc1cc(N2CCN(C(=O)c3ccco3)CC2)c2noc3c2c1C(=O)c1ccccc1-3	-17	-9	i	1	i	139*
COC(=O)c1ccccc1NC1=C/C(=N\S(=O)(=O)c2ccc(C(=O)O)cc2)c2ccccc2C1=O	14	-12	i	-3	i	-3
CCn1ncc(C(=O)Nc2ccc([N+](=O)[O-])cc2OC)c1C	51*	2	i	2	i	-7
CCOC(=O)C1(CCOc2ccccc2)CCN(Cc2cccc(-n3cccn3)c2)CC1	-23	0	i	3	25*	1
COC(=O)c1sccc1NC(=O)Nc1ccccc1Cl	-4	2	i	0	i	-9
O=C(c1ccc(Br)cc1)c1cc2ccc(O)cc2oc1=O	6	-15	i	7	25*	4
COc1cccc(CC2(CO)CCCN(Cc3cc4ccccc4[nH]3)C2)c1 (stereo not drawn)	-118	-2	i	120*	i	0
O=C1/C(=C\c2ccco2)SC(=S)N1Cc1ccccc1	-7	-17	i	0	i	-8
C[N+]1=C(/C=C/Nc2ccccc2Cl)C(C)(C)c2ccccc21	-12	-6	i	6	i	5
CC(=O)/C=C/n1c(=S)oc2ccccc21	70*	.	.	2	i	.
CCOC(=O)C1CCN(S(=O)(=O)c2ccc(C(=O)OC)cc2)CC1	12	-13	-13*	1	i	-1
O=C(Nc1ccccc1)c1ccccc1OCc1cccc([N+](=O)[O-])c1	53*	-9	i	0	i	-3
Fc1ccc(-n2nnc(-c3cccnc3)n2)cc1	0	-5	i	-1	i	2
CCCCCCCCCCOC(=O)Cn1c(COc2ccccc2)[n+](C)c2ccccc21	-34	2	i	19	i	-4
COc1ccccc1NS(=O)(=O)c1cc(NC(=S)Nc2cc(C)cc(C)c2)ccc1Cl	-27	5	-5.6*	1	i	6
COc1ccc(N2CCN(C(=O)c3ccc(Cl)c(S(=O)(=O)N4CCCC4)c3)CC2)cc1	-3	8	i	0	i	0
Cc1ccc(S(=O)(=O)N2CCN(CN3C(=O)CC4(CCCC4)C3=O)CC2)cc1	29	-4	i	0	.	4
COc1c(CC=C(C)C)cc(C2CC(=O)c3c(O)cc(O)cc3O2)c(CC=C(C)C)c1O (stereo not drawn)	1	.	.	-1	100*	.
N#Cc1cc(C(=O)c2ccccc2O)cn(-c2ccc(Cl)cc2)c1=O	-13	.	i	53*	i	.
CC(=O)Nc1ccc(N=Cc2c(O)c(C(=O)Nc3ccccc3)cc3ccccc23)cc1	-88	.	.	115*	i	.
